The values below come from PubChem BioAssay (Tox21).

Values joined by “and” are separate entries in the source; they are usually repeats but may differ in a detail not shown here. Identical values can stand only once. Inconclusive results are not listed. Where a call stands in place of a potency, no number is given. Some compounds were tested as several samples or in several runs, with calls that do not always agree. Active and inactive are the calls of the source. Calls follow the shape of the dose curve; as a rule, active = well fitted cell-killing curve with a large enough effect in the repeat runs; inconclusive = weak or mixed curves, or effect the other way; inactive = no such curve, though single readings can be large or run the other way.
Potency is read from the fitted curve at half-maximal effect.

The experiment in a line: qHTS assay for identifying genotoxic compounds that show differential cytotoxicity against isogenic chicken DT40 cell lines with known DNA damage response pathways - Rev3 mutant cell line (AID 743014). Also: nearly all actives have a fitted effect of over 55% in size. As to conditions: chicken DT40 Rev3-/- viability, CellTiter-Glo, 40 h; series mostly up to 68.4 µM; activity, negative = cytotoxicity: at the top concentration. From the text:
National Center for Advancing Translational Sciences [NCATS]
NIH Chemical Genomics Center [NCGC]
U.S. Environmental Protection Agency [EPA]
National Institutes of Environmental Health Sciences [NIEHS]
National Toxicology Program [NTP]
U.S. Food and Drug Administration [FDA]
DNA repair pathways play a critical role in cellular homeostasis by repairing DNA damage induced by endogenous processes and xenobiotics. Isogenic chicken DT40 cell lines deficient in different DNA repair pathways can be used to identify genotoxic compounds and aid in characterizing the nature of the DNA damage induced. Two DNA repair-deficient cell lines with disrupted genes, Rad54/Ku70 or Rev3, were used to screen the Tox21 10K compound library. Possible genotoxicity was based on the presence of a significant increase in cytotoxicity in one or more of the DNA repair-deficient cell lines compared to that observed in the parental DNA repair-proficient cell line. CellTiter Glo viability assay (Promega, Madison, WI) was used to measure cell viability in these cells after compound treatment. This assay includes the data from the Rev3 mutant cell line.
Tox21 Assay Protocol Summary:
300 DT40 mutant cells in 5 uL/well were dispensed into white, solid-bottom 1536-well plates using a Multidrop Combi (ThermoFisher Scientific, Waltham, MA) dispenser. After the assay plates were incubated at 37 C/5% CO2 for approximately 0.5 hour, 23 nL of compounds dissolved in DMSO, positive controls or DMSO only was transferred into the assay plate by a pintool work station (Kalypsys, San Diego, CA). The assay plates were incubated at 37 C/5% CO2 for 40 hours. After 5 uL per well of CellTiter-Glo reagent was added into each well of the assay plates, the plates were incubated for 30 min at room temperature and the luminescence intensity of the plates was measured using a ViewLux (PerkinElmer, Shelton, CT) plate reader.
Take `CC(C)Nc1nc(Cl)nc(NC(C)C)n1`: the Potency entry was “inactive”.

For the compound `O=C1CCCO1`, the Potency entry is “inactive”.

For `NC(=O)CN1CCCC1=O`, the Potency result is “inactive”.

Regarding `COc1ccc(O)c(C(C)(C)C)c1`, the “activity, negative = cytotoxicity” value was -20% (inactive).

As for `N#CCCCCC#N`, the Potency entry was “inactive”.

Consider `CCC(=O)Nc1ccc(Cl)c(Cl)c1`, for which the “activity, negative = cytotoxicity” value was -9.92% [at 95 µM] (inactive).

Take `CC1(C)C(C(=O)OC(C#N)c2cccc(Oc3ccccc3)c2)C1(C)C` (stereo not given): the “activity, negative = cytotoxicity” value is 4.68% [at 95 µM] (inactive).

Turning to `OCCOCCO`, the Potency result was “inactive”.

In the case of `CCOP(=S)(OCC)OP(=S)(OCC)OCC`, the Potency entry is “inactive”.

With `ClC(Cl)(Cl)c1ccccc1`, the Potency result is “inactive”.

As for `Clc1cccc(Cl)c1`, the Potency entry was “inactive”.

With `Brc1ccc(Br)cc1`, the “activity, negative = cytotoxicity” value is 7.73% (inactive).

Regarding `CC(C)(O)C#N`, the Potency entry is “inactive”.

For the compound `CC(C)(C#N)N=NC(C)(C)C#N`, the Potency entry is “inactive”.

For the compound `COC(=O)Nc1nc2ccccc2[nH]1`, the Potency was 6.11 µM (active) and 6.86 µM (active).

Regarding `CC(C)(c1ccc(OCC2CO2)cc1)c1ccc(OCC2CO2)cc1` (stereo not given), the Potency was 2.47 µM (active) and 3.06 µM (active).

For `C=C(C)C#N`, the Potency entry is “inactive”.

For `O=S(=O)(O)C(F)(F)C(F)(F)C(F)(F)C(F)(F)C(F)(F)C(F)(F)C(F)(F)C(F)(F)F`, the Potency is 61.1 µM (active) and 48.6 µM (active).

Turning to `Oc1ccc(Cl)cc1Cl`, the Potency entry is “inactive”.

In the case of `O=C(O)c1nn(Cc2ccc(Cl)cc2Cl)c2ccccc12`, the Potency result is “inactive”.

Regarding `CCOC(=O)c1ccccc1N`, the Potency result is “inactive”.

Turning to `CNC(=O)CSP(=S)(OC)OC`, the Potency entry is “inactive”.

As to `C[C@]12CC[C@H]3[C@@H](CCC4=CC(=O)CC[C@@H]43)[C@@H]1CC[C@@H]2O`, the “activity, negative = cytotoxicity” value was -17.5% (inactive).

Take `CN(C)P(=O)(N(C)C)N(C)C`: the “activity, negative = cytotoxicity” value was 3.05% (inactive).

For the compound `Nc1ccc([N+](=O)[O-])cc1N`, the Potency was 43.2 µM (active) and inactive.

With `Clc1cccc(C(Cl)(Cl)Cl)n1`, the Potency result is “inactive”.

Turning to `Clc1ccccc1-c1nnc(-c2ccccc2Cl)nn1`, the “activity, negative = cytotoxicity” value was -18.1% (inactive).

As to `CC1=C(C(=O)Nc2ccccc2)SCCO1`, the Potency was 24.7 µM (active) and 12.2 µM (active).

Regarding `O=[N+]([O-])c1ccc(Nc2ccccc2)cc1`, the Potency is 54.9 µM (active) and 13.7 µM (active).

Turning to `O=C1C(Cl)=C(Cl)C(=O)c2ccccc21`, the Potency was 972 nM (active) and 969 nM (active).

`C=CC(Cl)CCl` (stereo not given): the “activity, negative = cytotoxicity” value was -1.04% [at 95 µM] (inactive).

Regarding `CCN(CC)C(=O)C(C)Oc1cccc2ccccc12` (stereo not given), the Potency was 54.9 µM (active) and 17.2 µM (active).

As for `C[N+](C)(C)C`, the Potency entry was “inactive”.

For `CC(C)(O)C(=O)Nc1ccc([N+](=O)[O-])c(C(F)(F)F)c1`, the Potency is 49.5 µM (active) and 6.31 µM (active).

As for `CC1(C)Cc2cccc(O)c2O1`, the Potency entry is “inactive”.

On to `CCOS(=O)(=O)OCC`, for which the Potency entry was “inactive and 54.5 µM (active)”.

`CC1CC(=O)O1` (stereo not given): the Potency result was “inactive”.

In the case of `CCNc1nc(Cl)nc(NC(C)(C)C#N)n1`, the Potency result is “inactive”.

As to `CC(O)CN(CC(C)O)CC(C)O` (stereo not given), the Potency result was “inactive”.

As to `Oc1ccc(Cl)cc1Cc1ccccc1`, the Potency is 26.6 µM (active) and 54.5 µM (active) and 21.3 µM (active).
